The nature of experiment [1]: Nuclear factor erythroid 2-related factor 2/antioxidant responsive element (Nrf2/ARE) small molecule agonists: qHTS cell viability counter screen in human keratinocytes (AID 1919968; active means well fitted curve in the direction sought with a large enough effect in the repeat runs; an effect the other way counts as inactive or inconclusive; further: nearly all actives have a fitted effect of over 55% in size; further: potency means the concentration at half of the fitted maximal effect). The procedure, abridged: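 Parallel cytotoxicity read: KeratinoSens HaCaT cells, compound treatment 23 h, viability by CellTiter-Fluor fluorescence 1 h post-reagent.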
(In general: In qHTS, concentration-response curves come from the screen itself.)

The nature of experiment [2]: Nuclear factor erythroid 2-related factor 2/antioxidant responsive element (Nrf2/ARE) small molecule agonists: luciferase reporter gene qHTS assay in human keratinocytes (AID 1919969). Further: nearly all actives have a fitted effect of over 35% in size. Further: potency means the concentration at half of the fitted maximal effect.
The target of experiment [3] is Gonadotropin-releasing hormone receptor (Homo sapiens) (UniProt P30968). Briefly: Human gonadotropin-releasing hormone receptor (GnRHR) small molecule agonists, calcium flux assay in GnRHR-HEK293 cells (AID 1920063). Further: nearly all actives have a fitted effect of over 35% in size. The procedure, abridged:
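Calcium flux, agonist mode, human GnRHR stably integrated in HEK293; dye 1 h at 37 C before compound; Ex/Em=480/540 kinetic read, 3 min; 15 concentrations, triplicate.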
A general note: Calcium flux is commonly read through the fluorescence of an indicator in the cells.

Experiment [4] deals with KiSS-1 receptor (Homo sapiens) (UniProt Q969F8). Briefly: Human kisspeptin (KISS1R) small molecule agonists, calcium flux assay in KISS1R-HEK293 cells (AID 1920064; active means well fitted curve in the direction sought with a large enough effect in the repeat runs; an effect the other way counts as inactive or inconclusive). Summed up:
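Triplicate 15-concentration series were applied to dye-loaded human KISS1R HEK293 cells, and agonist-evoked calcium fluorescence was captured for 3 min.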

Experiment [5] can be described thus: G protein-coupled receptor (GPCR) small molecule agonists, calcium flux assay: HEK293 wild type cell line counter screen (AID 1920065). The procedure, abridged: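 Non-specific calcium responders were flagged by adding DMSO-dissolved compounds to dye-loaded cells and reading 480/540 nm fluorescence each second for 3 min; ATP served as positive control.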
Experiment [6] is described as follows: p53 small molecule agonists, cell-based qHTS assay with human liver microsomes (AID 1963577).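 Further: p53 response element beta-lactamase reporter cells with liver microsomes plus NADPH.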 The procedure, abridged: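 Steps: plate p53RE-bla cells, incubate 5 h at 37 C; add compound in DMSO; add microsomes (0.5 mg/mL final) and NADPH (0.5 mg/mL final); incubate 16 h at 37 C; add LiveBLAzer, 2 h RT; read fluorescence.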
Experiment [7] is described as follows: p53 small molecule agonists, cell-based qHTS assay with rat liver microsomes (AID 1963578). Summed up: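 Metabolic activation is supplied by rat liver microsomes with NADPH (each 0.5 mg/mL final). p53RE-bla cells incubate with compound 16 h at 37 C; reporter activity is measured by LiveBLAzer fluorescence.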
Experiment [8] in a line: p53 small molecule agonists, cell-based qHTS assay with human liver microsomes: qHTS cell viability counter screen (AID 1963579). Further: nearly all actives have a fitted effect of over 45% in size. Summed up: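 After the 460/530 nm beta-lactamase read, CellTiter-Glo was added to the same wells and luminescence measured after 30 min at room temperature, giving viability of p53RE-bla cells treated 16 h with compounds plus microsomes and NADPH.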

Experiment [9] in a line: p53 small molecule agonists, cell-based qHTS assay with rat liver microsomes: qHTS cell viability counter screen (AID 1963580). Further: nearly all actives have a fitted effect of over 45% in size. Summed up:
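Rat liver microsome (0.5 mg/mL final) and NADPH (0.5 mg/mL final) co-incubation with compounds for 16 h at 37 C on HCT-116 p53RE-bla cells; cytotoxicity taken from intracellular ATP luminescence.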

Experiment [10] is described as follows: p53 small molecule agonists, cell-based qHTS assay: qHTS cell viability counter screen (AID 1963581). Further: nearly all actives have a fitted effect of over 45% in size. Summed up: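 Multiplexed with the reporter read, a CellTiter-Glo step (30 min, room temperature) gauges ATP-based viability of HCT-116 p53RE-bla cells after 16 h compound incubation at 37 C.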
A short description of experiment [11]: p53 small molecule agonists, cell-based qHTS assay (AID 1963582; active means well fitted activation curve with a large enough effect in the signal ratio in the repeat runs, not every such curve was filed as active; the % refers to the signal ratio). Summed up: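 Beta-lactamase reporter cells (p53RE-bla) treated with compounds for 16 h at 37 C; FRET substrate, 2 h, room temperature; fluorescence intensity.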
Experiment [12] concerns the target 5-hydroxytryptamine receptor 2A (Homo sapiens) (UniProt P28223). Briefly: 5-hydroxytryptamine receptor 2A (HTR2A) small molecule antagonists, cell-based qHTS assay (AID 1963586). Further: nearly all actives have a fitted effect of over 45% in size. The procedure, abridged:
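CHO cells stably expressing human HTR2A were plated for 18 h at 37 C, then loaded with calcium dye for 1 h. Compounds were preincubated 5 min at room temperature before DOI (4 nM solution) was added. Kinetic fluorescence was read for 3 min.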

Experiment [13] has the same target. Briefly: 5-hydroxytryptamine receptor 2A (HTR2A) small molecule agonists, cell-based qHTS assay (AID 1963587). Further: nearly all actives have a fitted effect of over 30% in size. The procedure, abridged: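 Kinetic calcium-flux fluorescence (2 min, 1 sec intervals) after compound addition in agonist mode. HTR2A-CHO cells were cultured 18 h, then dye-loaded 1 h at 37 C.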
Experiment [14] addresses Muscarinic acetylcholine receptor M1 (Homo sapiens) (UniProt P11229). Briefly: Cholinergic receptor muscarinic 1 (CHRM1) small molecule antagonists, cell-based qHTS assay (AID 1963588). Further: nearly all actives have a fitted effect of over 40% in size. Further: potency means the concentration at half of the fitted maximal effect. The procedure, abridged:
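Compounds were tested at 15 concentrations in three independent runs. Dye-loaded CHRM1-CHO cells were exposed 5 min at room temperature before stimulation by acetylcholine added at 50nM. Intracellular calcium was read kinetically on FDSS for 3 min.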

A short description of experiment [15]: cAMP Responsive Elements (CRE) small molecule agonists, cell-based qHTS assay (AID 1963590). Summed up:
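Quantitative HTS for CRE agonists: HEK 293T CRE-bla cells, overnight plating, 3 h compound incubation at 37 C/5% CO2, then 2 h room-temperature LiveBLAzer B/G FRET substrate loading.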

Experiment [16] addresses Beta-2 adrenergic receptor (Homo sapiens) (UniProt P07550). Nature of the experiment: Adrenergic beta2 receptor (ADRB2) small molecule antagonists, cell-based qHTS assay (AID 1963592). Further: series mostly up to about 92 µM; nearly all actives have a fitted effect of over 50% in size. The procedure, abridged: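 Assay format: CHO-ADRB2 cells, 18-20hr seeding at 37C/5% CO2, then compound plus 1nM isoproterenol agonist mix for 0.5hr RT. Homogeneous time-resolved fluorescence cAMP detection after 1hr, expressed as 665/615 nm ratio.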

Experiment [17] addresses D(2) dopamine receptor (Homo sapiens) (UniProt P14416). Briefly: Dopamine D2 receptor (DRD2) small molecule agonists, cell-based qHTS assay (AID 1963594). Further: nearly all actives have a fitted effect of over 35% in size. The procedure, abridged: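 cAMP accumulation in DRD2-HEK293 cells measured by HTRF after 1 h detection; compounds added 10 min before NKH477 (200nM […]) forskolin-analogue stimulation, 30 min at room temperature, with Ro20-1724 present at 0.1 mM final.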

Experiment [18] shares this target. Briefly: Dopamine D2 receptor (DRD2) small molecule antagonists, cell-based qHTS assay (AID 1963595; active means well fitted inhibition curve with a large enough effect in the signal ratio in the repeat runs, with a control signal flat; the % refers to the signal ratio). The procedure, abridged: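 Readout: HTRF cAMP, cAMP-d2 competing with cellular cAMP for anti-cAMP cryptate, read after 1 h. Cells: DRD2-HEK293. Conditions: 0.1 mM Ro20-1724, 12 nM quinpirole, 200 nM NKH477, 30 min RT.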
For experiment [19], the target named is Muscarinic acetylcholine receptor M1 (Homo sapiens) (UniProt P11229). Briefly: Cholinergic receptor muscarinic 1 (CHRM1) small molecule agonists, cell-based qHTS assay (AID 1963589). Further: nearly all actives have a fitted effect of over 35% in size. Summed up:
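qHTS, 15-point titration, 3 independent runs: compounds pin-transferred onto dye-loaded CHRM1-CHO cells (human M1), calcium fluorescence followed every second to detect agonism.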

Experiment [20] is described as follows: cAMP Responsive Elements (CRE) small molecule antagonists, cell-based qHTS assay (AID 1963591; active means well fitted inhibition curve with a large enough effect in the signal ratio in the repeat runs, not every such curve was filed as active; the % refers to the signal ratio). The procedure, abridged:
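Fluorescence intensity from cleaved LiveBLAzer B/G substrate (2 h, room temperature) quantified CRE-bla activity in HEK 293T cells exposed 3 h to compound with 0.25 uM final NKH477.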

These results are taken from PubChem BioAssay (Tox21).

Values joined by “and” are separate entries in the source; they are usually repeats but may differ in a detail not shown here. Equal values may be shown once. Inconclusive results are not listed. The source holds several records for some structures; these can differ, active in one and inactive in another. Active and inactive are the calls of the source. Unless noted, the call rests on the fitted dose curve.

KiSS-1 receptor (Homo sapiens), sequence (Q969F8 whole entry, looked up): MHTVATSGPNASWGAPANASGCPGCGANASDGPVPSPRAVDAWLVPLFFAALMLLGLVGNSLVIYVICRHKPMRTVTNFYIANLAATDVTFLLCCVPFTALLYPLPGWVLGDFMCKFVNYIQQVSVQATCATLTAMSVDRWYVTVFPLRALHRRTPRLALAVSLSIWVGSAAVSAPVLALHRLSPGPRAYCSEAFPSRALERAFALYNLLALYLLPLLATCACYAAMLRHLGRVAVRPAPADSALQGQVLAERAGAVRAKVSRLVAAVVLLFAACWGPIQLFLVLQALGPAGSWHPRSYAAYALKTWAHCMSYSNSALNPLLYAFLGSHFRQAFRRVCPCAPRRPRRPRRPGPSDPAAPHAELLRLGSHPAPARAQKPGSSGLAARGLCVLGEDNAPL
D(2) dopamine receptor (Homo sapiens), sequence (P14416 whole entry, looked up): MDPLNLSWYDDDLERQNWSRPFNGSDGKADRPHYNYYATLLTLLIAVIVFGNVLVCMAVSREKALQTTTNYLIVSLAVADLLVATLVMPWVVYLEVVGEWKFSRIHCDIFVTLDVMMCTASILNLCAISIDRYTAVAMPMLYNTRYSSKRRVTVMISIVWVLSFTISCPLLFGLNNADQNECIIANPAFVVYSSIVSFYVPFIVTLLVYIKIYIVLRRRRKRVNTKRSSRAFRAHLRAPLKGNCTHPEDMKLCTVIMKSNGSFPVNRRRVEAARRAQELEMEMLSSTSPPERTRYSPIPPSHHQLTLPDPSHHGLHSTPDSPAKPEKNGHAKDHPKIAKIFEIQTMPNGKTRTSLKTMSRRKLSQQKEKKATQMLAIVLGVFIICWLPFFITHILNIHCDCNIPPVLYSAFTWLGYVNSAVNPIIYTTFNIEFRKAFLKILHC
Gonadotropin-releasing hormone receptor (Homo sapiens), sequence (P30968 whole entry, looked up): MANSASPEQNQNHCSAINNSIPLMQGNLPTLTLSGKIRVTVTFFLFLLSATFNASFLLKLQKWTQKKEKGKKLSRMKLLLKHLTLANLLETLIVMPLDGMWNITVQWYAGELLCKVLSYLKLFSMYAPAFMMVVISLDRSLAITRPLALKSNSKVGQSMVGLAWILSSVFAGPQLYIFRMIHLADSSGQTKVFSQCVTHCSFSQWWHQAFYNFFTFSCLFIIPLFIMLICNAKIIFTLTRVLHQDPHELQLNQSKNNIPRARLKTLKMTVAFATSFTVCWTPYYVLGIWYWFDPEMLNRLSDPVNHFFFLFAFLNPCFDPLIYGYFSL
Muscarinic acetylcholine receptor M1 (Homo sapiens), sequence (P11229 whole entry, looked up): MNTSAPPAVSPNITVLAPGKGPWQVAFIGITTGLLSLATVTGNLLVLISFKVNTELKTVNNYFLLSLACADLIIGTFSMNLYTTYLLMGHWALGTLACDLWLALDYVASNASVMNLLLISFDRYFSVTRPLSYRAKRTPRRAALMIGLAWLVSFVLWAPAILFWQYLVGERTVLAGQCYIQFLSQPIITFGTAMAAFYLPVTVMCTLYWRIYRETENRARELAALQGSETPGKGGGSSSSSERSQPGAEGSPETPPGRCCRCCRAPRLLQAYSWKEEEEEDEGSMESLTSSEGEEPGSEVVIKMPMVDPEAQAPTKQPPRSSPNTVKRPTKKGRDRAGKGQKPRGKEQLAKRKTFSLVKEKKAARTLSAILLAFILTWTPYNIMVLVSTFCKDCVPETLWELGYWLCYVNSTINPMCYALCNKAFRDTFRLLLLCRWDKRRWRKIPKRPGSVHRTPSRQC
5-hydroxytryptamine receptor 2A (Homo sapiens), sequence (P28223 whole entry, looked up): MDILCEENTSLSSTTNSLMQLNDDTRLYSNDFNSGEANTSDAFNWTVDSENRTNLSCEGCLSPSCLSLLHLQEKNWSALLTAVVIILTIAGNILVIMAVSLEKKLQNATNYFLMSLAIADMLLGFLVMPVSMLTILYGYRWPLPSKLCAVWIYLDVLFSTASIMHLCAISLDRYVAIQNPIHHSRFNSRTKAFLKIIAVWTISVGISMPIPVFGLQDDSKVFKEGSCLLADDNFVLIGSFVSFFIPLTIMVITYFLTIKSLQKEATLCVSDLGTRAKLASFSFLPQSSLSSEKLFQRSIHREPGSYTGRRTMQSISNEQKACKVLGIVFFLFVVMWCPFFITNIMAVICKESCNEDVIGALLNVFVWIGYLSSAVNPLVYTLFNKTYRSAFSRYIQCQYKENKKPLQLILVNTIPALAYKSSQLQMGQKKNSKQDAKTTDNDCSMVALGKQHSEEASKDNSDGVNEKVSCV
Beta-2 adrenergic receptor (Homo sapiens), sequence (P07550 whole entry, looked up): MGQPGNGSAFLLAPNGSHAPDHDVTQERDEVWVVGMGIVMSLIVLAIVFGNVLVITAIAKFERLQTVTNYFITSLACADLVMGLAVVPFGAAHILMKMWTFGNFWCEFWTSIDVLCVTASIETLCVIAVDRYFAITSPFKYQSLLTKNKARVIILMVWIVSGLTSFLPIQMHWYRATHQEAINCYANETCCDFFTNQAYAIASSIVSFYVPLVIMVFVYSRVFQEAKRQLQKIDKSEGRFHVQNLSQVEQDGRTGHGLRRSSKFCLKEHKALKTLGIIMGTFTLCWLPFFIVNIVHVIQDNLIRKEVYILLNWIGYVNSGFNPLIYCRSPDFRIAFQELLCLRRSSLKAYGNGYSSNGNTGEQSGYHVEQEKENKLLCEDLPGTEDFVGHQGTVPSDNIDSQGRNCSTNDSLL

As to `Nc1ccccc1C(=O)OCC(O)CO` (stereo unspecified), the Potency result in experiment [1], in [2], in [3], in experiment [4], in experiment [5] and in experiment [6] was “inactive” each time. The Potency entry in [7], in [8], in experiment [9], in experiment [10], in [11] and in [12] was “inactive” throughout. Besides, the Potency entry in experiment [13], in experiment [14], in experiment [15], in experiment [16], in [17] and in [18] was “inactive” in each case.

With `O=NN1CCCC1`, the Potency in experiment [1] is 14.3 µM (active) and inactive. Further, the Potency entry in experiment [2], in experiment [3], in [4], in experiment [5], in experiment [6] and in experiment [7] was “inactive” throughout. Besides, the Potency entry in experiment [8], in experiment [9], in experiment [10], in experiment [11], in [12] and in experiment [13] was “inactive” in each case. For the same compound, the Potency result in experiment [19], in experiment [15], in [16], in experiment [17] and in experiment [18] was “inactive” throughout.

On to `Cc1ccccc1N`, for which the Potency entry in experiment [1], in experiment [2], in experiment [3], in experiment [4], in experiment [5] and in experiment [6] was “inactive” each time. In addition, the Potency result in [7], in experiment [8], in [9], in experiment [10], in experiment [11] and in experiment [12] was “inactive” in each case. Further, the Potency entry in experiment [13], in experiment [14], in [15], in [20], in [16] and in [17] was “inactive” each time. For the same compound, the Potency result in [18] is “inactive”.

Take `CCCC[N+]1(C)CCCC1`: the Potency entry in [1], in [3], in experiment [4], in [5], in [6] and in [7] was “inactive” each time. For the same compound, the Potency entry in experiment [8], in experiment [9], in [10], in experiment [11], in experiment [12] and in [13] was “inactive” in each case. Also, the Potency result in experiment [15], in experiment [20], in experiment [16] and in experiment [18] was “inactive” in each case. Besides, the Potency entry is “inactive and 54.8 µM (active)” in experiment [2]; “inactive and 5.98 µM (active) and 4.27 µM (active)” in experiment [14].

For `O=C(O)C(Br)Br`, the Potency result in experiment [1], in [2], in experiment [3], in [4], in experiment [5] and in [6] was “inactive” throughout. In addition, the Potency result in experiment [7], in experiment [8], in [9], in experiment [10], in [11] and in experiment [12] was “inactive” each time. The Potency entry in experiment [14], in experiment [19], in experiment [15], in experiment [20], in experiment [16] and in experiment [17] was “inactive” in each case. In addition, in experiment [18], the Potency entry was “inactive”.

On to `C1CCC(NC2CCCCC2)CC1`, for which the Potency result in [1], in experiment [2], in experiment [3], in [4], in experiment [5] and in experiment [6] was “inactive” in each case. Moreover, the Potency result in experiment [7], in experiment [8], in experiment [9], in experiment [10], in experiment [11] and in experiment [12] was “inactive” each time. Also, the Potency result in experiment [13], in experiment [14], in [20], in experiment [16], in experiment [17] and in experiment [18] was “inactive” throughout.

With `CNC(=O)NC(O)C(Cl)(Cl)Cl` (stereo unspecified), the Potency entry in experiment [1], in experiment [2], in experiment [3], in experiment [4], in experiment [5] and in experiment [6] was “inactive” throughout. Moreover, the Potency entry in experiment [7], in experiment [8], in experiment [9], in experiment [10], in experiment [11] and in [12] was “inactive” in each case. The Potency result in experiment [13], in experiment [14], in experiment [15], in experiment [20] and in experiment [16] was “inactive” in each case.

As for `COS(=O)(=O)OC`, the Potency result in experiment [1], in experiment [2], in experiment [3], in experiment [4], in [5] and in [6] was “inactive” in each case. In addition, the Potency entry in [7], in experiment [8], in [9], in [10], in [11] and in [12] was “inactive” each time. The Potency entry in experiment [13], in experiment [14], in experiment [15], in [20], in experiment [16] and in [17] was “inactive” throughout. In [18], the Potency entry was “inactive”.
